Screening results as filed in PubChem.
FMDV antiviral: High Throughput Screening for Foot and Mouth Disease Virus Antivirals. 410,000 tested, 1.2% active. FMDV antiviral cell-based qHTS. Potency, µM (top dose mostly 57.9 µM), usual class: inhibitors; calls by dose curve; tested in HEK293T cells; further: read-out not given here; nearly all actives have a fitted effect of over 45% in size
HCMV antiviral: qHTS Assay for inhibitors of the human cytomegalovirus (HCMV). AID 1259415, 2018. activity change, negative = inhibition, % at 57.5 µM. 410,000 tested, 4.5% active. HFF cells, HCMV-luciferase reporter, 72 h; stronger effect = lower value; in the data active means activity change below about -60%; inconclusive means no clear call, values can overlap the other calls; inactive means above about -39%
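Screen run at 2 compound doses on HFFs infected with reporter HCMV, MOI 1 PFU/cell. Luciferase activity from cell lysates at 72 h post infection gave inhibition relative to buffer-only and Salinomycin wells.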
HCV inhibitor: qHTS Assay for Inhibitors of Hepatitis C Virus (HCV). Huh7.5.1 HCVcc-Cre infection, luciferase reporter, 44 h. Potency, µM (titrated, usually from 41.8 µM), most hits filed as inhibitors. 340,000 tested, 3.4% active. AID 651820, 2012; active means well fitted inhibition curve with a large enough effect; inconclusive means small, poorly fitted or top-dose-only effect, or another doubt; inactive means no such curve, though single readings can be large or run the other way
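Seed cells (1,000/well) for 4 h; treat with compound and infect with HCVcc-Cre, moi about 0.5. Incubate 44 h, then detect luciferase activity.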
Vaccinia Venus: qHTS for Stage-Specific Inhibitors of Vaccinia Orthopoxvirus: Venus Reporter Primary qHTS | Vaccinia virus Venus reporter expression, fluorescence | Potency, µM (doses to about 36.5 µM), hits mostly inhibitors | 330,000 tested, 0.46% active | AID 720580, 2013; calls by dose curve; tested in A549 cells; further: nearly all actives have a fitted effect of over 30% in size
Vaccinia mCherry: qHTS for Stage-Specific Inhibitors of Vaccinia Orthopoxvirus: mCherry Reporter Primary qHTS. Vaccinia virus mCherry reporter infection, fluorescence. Potency, µM (series often up to 36.5 µM), usual class: inhibitors. 310,000 tested, 0.63% active; calls by dose curve; tested in A549 cells; further: nearly all actives have a fitted effect of over 35% in size
Each line names hits and unclear results; the compound was inactive in the other large screens; ! = not confirmed by another sample. A selection: hits, their analogues and other compounds. The true share with any hit is near 7.3%.

CCOC(=O)c1ccccc1NC(=O)C1CCN(c2ncnc3sc(C)c(C)c23)CC1	FMDV antiviral inconclusive, HCV inhibitor inconclusive (no result: HCMV antiviral)
CCOc1ccc(Nc2nc(-c3cccnc3)cs2)cc1	none
Cc1ccc(-c2nc3c(=O)n(C)c(=O)nc-3n(C)n2)cc1	Vaccinia Venus 0.89µM, Vaccinia mCherry 2.8µM (no result: FMDV antiviral, HCMV antiviral, HCV inhibitor)
C#CC(=O)N(c1cccc(OC)c1)C(C(=O)NC1CCCC1)c1cccs1 (configuration not stated)	HCMV antiviral -101, HCV inhibitor 0.56µM, Vaccinia Venus 14µM, Vaccinia mCherry 20µM (no result: FMDV antiviral)
COc1ccc(CN2CCN(CCCc3ccccc3)C(CCO)C2)c(OC)c1 (configuration not stated)	none (no result: Vaccinia Venus, Vaccinia mCherry)
CCCCn1c(SCC(=O)N(C)C2CCS(=O)(=O)C2)nc2cc(S(N)(=O)=O)ccc21 (configuration not stated)	HCMV antiviral -61.1 (no result: Vaccinia Venus, Vaccinia mCherry)
Cc1cc(NC(=O)Nc2nnc(N3CCCCC3)s2)ccc1Br	none (no result: HCV inhibitor)
COc1ccc(N2CC3=C(C2=O)C(c2ccc(Br)cc2)NC(=O)N3C)cc1 (configuration not stated)	HCMV antiviral -99 (no result: HCV inhibitor)
Cc1cc2c(cc1C)CSC(c1c(O)ccc3ccccc13)SC2	FMDV antiviral inconclusive, HCMV antiviral -74, HCV inhibitor inconclusive, Vaccinia Venus inconclusive
O=c1c(Cl)c(N2CCN(c3ccc(F)cc3)CC2)cnn1C12CC3CC(CC(C3)C1)C2	FMDV antiviral inconclusive, HCMV antiviral -63, Vaccinia mCherry inconclusive
CN1CCC2(CC1)CCN(C(=O)c1ccncc1)CC2	none (no result: HCMV antiviral, HCV inhibitor, Vaccinia Venus, Vaccinia mCherry)
COc1ccc(Cn2c(=O)[nH]c3cc(C(=O)N4CCN(c5ccc(C(C)=O)cc5)CC4)ccc3c2=O)cc1	FMDV antiviral inconclusive
Cc1cccc(OCC(=O)Nc2nc3c(s2)CC(C(C)(C)C)CC3)c1C (configuration not stated)	none (no result: HCV inhibitor)
CCOC(=O)c1cccc(NC(=O)Cn2ncc3c4ccccc4n(Cc4ccccc4)c3c2=O)c1	none (no result: HCV inhibitor)
CN(C)CCNC(=O)c1sc2nc(-c3ccccc3)cc(C(F)(F)F)c2c1N	HCV inhibitor 10µM, Vaccinia Venus inconclusive, Vaccinia mCherry inconclusive
CC(C)CNC(=O)c1cc2nc3c(c(C(F)(F)F)n2n1)CCc1ccccc1-3	HCMV antiviral -67 (no result: Vaccinia mCherry)
CCC[C@H]1[C@@H](NC(=O)NCCCC(=O)OCC)CC[C@@]23CCCN2C(=O)CCC[C@@H]13	none (no result: FMDV antiviral, HCV inhibitor, Vaccinia Venus, Vaccinia mCherry)
COc1ccc(C(O)c2ncc(-c3ccccc3)[nH]2)cc1F (configuration not stated)	HCMV antiviral -101.1 (no result: HCV inhibitor)
O=c1oc(-c2cccs2)nc2sc3c(c12)CCCC3	none (no result: FMDV antiviral)
CCc1cc2ccc(C)cc2nc1SCC(=O)NC1CCCC1	none
CCOC(=O)c1c(NC(=O)CSc2nncs2)sc(C)c1-c1ccccc1	FMDV antiviral inconclusive, HCMV antiviral -64, HCV inhibitor inconclusive, Vaccinia Venus inconclusive, Vaccinia mCherry inconclusive
Cc1cccc2sc(NNC(=O)c3ccc(S(=O)(=O)N4CCc5ccccc5C4)cc3)nc12	FMDV antiviral inconclusive, HCMV antiviral -105.3, HCV inhibitor inconclusive, Vaccinia Venus inconclusive, Vaccinia mCherry inconclusive
O=C(c1ccco1)N1CCN(c2ncnc3c(-c4ccc(Cl)cc4)nsc23)CC1	FMDV antiviral inconclusive (no result: HCMV antiviral)
CCOC(=O)[C@]12CCC=C1N(Cc1ccco1)C(=O)[C@H](CC(=O)NCc1ccc(OC)c(OC)c1)C2	none (no result: HCV inhibitor)
O=C(N/N=C(\Cc1ncc[nH]1)c1ccccc1)c1cccnc1	HCMV antiviral inconclusive, HCV inhibitor inconclusive, Vaccinia Venus inconclusive, Vaccinia mCherry 11µM
CN(c1ccccc1)S(=O)(=O)c1cccc(NS(=O)(=O)c2cccc(C(=O)O)c2)c1	none
Cc1cc(NC(=O)CCc2ccc(-c3ccccc3)o2)no1	HCMV antiviral -102
COc1ccc2cc(C(C)C(=O)Nc3cccc(S(=O)(=O)N(C)C)c3)ccc2c1 (configuration not stated)	HCV inhibitor 25µM, Vaccinia Venus inconclusive
CCCOc1nc2ccccc2cc1/C=C/C(=O)O	HCMV antiviral inconclusive
COc1ccccc1C(CNc1ccc(S(=O)(=O)N2CCCC2)cc1[N+](=O)[O-])N(C)C (configuration not stated)	HCMV antiviral inconclusive, Vaccinia Venus 10µM, Vaccinia mCherry 8.91µM
CN=c1sc(C(=O)Nc2ccccc2)c(C)n1C	none
O=C(CSc1ncnc2c1nnn2Cc1ccc(F)cc1)NCC1CCCO1 (configuration not stated)	FMDV antiviral 35.5µM, HCV inhibitor inconclusive (no result: Vaccinia Venus, Vaccinia mCherry)
Cc1nc2cnc(N3CCNCC3)nc2n(C2CC2)c1=O	none (no result: HCMV antiviral, HCV inhibitor, Vaccinia Venus, Vaccinia mCherry)
CN1OC(C)(CC(=O)NCCc2ccccc2)N=C1c1ccccc1F (configuration not stated)	none (no result: FMDV antiviral, HCV inhibitor, Vaccinia Venus, Vaccinia mCherry)
CC1=C(C(=O)OC2CCCCC2)C(c2ccccc2)NC(=O)N1 (configuration not stated)	HCV inhibitor 10µM
C[C@H]1CN([C@@H](C)CO)C(=O)c2cc(Br)cnc2O[C@@H]1CN(C)S(=O)(=O)c1ccccc1	none (no result: HCV inhibitor)
Cc1ccc(NC(=O)CCC(=O)c2cccs2)cc1F	HCMV antiviral -64
Cc1ccc2[nH]c(O)c(N=NC(=O)CCc3ccccc3)c2c1Br	HCMV antiviral -61.2
CC(Nc1nc(-c2ccc(F)cc2)cs1)c1nc2cc(Cl)c(Cl)cc2n1CCOCCO (configuration not stated)	Vaccinia Venus inconclusive, Vaccinia mCherry inconclusive
CC1(C(=O)NCc2cccs2)CCN1C(=O)Cc1ccc(Cl)cc1Cl (configuration not stated)	none (no result: HCV inhibitor)
COC(=O)C1=C(C)N(Cc2cccc(C(F)(F)F)c2)C(=NCc2ccc(OC)cc2)NC1c1cccc(C(F)(F)F)c1 (configuration not stated)	HCMV antiviral -99 (no result: FMDV antiviral, HCV inhibitor, Vaccinia Venus, Vaccinia mCherry)
CCn1c(=O)n(-c2ccc(F)cc2)c(=O)c2sc3ccccc3c21	none (no result: HCV inhibitor)
CN(CCc1ccccc1)C(=O)c1ccc(NC(=O)Cc2ccc(NC(=O)C3CCCN(C(=O)C4CCC4)C3)cc2)cc1 (configuration not stated)	FMDV antiviral inconclusive, HCMV antiviral -70, HCV inhibitor inconclusive, Vaccinia Venus inconclusive, Vaccinia mCherry 10µM
Cc1cccc2sc(NC(=O)CN(C)S(=O)(=O)c3cccs3)nc12	FMDV antiviral 39.8µM, Vaccinia Venus inconclusive (no result: Vaccinia mCherry)
CC(C)N(C(=O)c1cc2c(Cl)nc3ccccc3c2s1)C1CCCCC1	none (no result: HCV inhibitor)
COc1cc2c(cc1OC)CN(S(C)(=O)=O)CC2	HCMV antiviral -85
CCOc1ccc(Nc2nc(N)c3ccccc3n2)cc1	FMDV antiviral 8.9µM, Vaccinia Venus inconclusive, Vaccinia mCherry inconclusive
COc1cc(NC(=O)CN2c3cccc4cccc(c34)S2(=O)=O)cc(OC)c1OC	FMDV antiviral inconclusive, HCV inhibitor 11µM, Vaccinia Venus inconclusive, Vaccinia mCherry inconclusive
c1ccc(-c2ccc(CNC3CC3)cc2)cc1	HCMV antiviral -80
Cc1ccc(-c2nc(CS(=O)CC(=O)N3CCN(c4ccc(F)cc4)CC3)c(C)o2)cc1 (configuration not stated)	FMDV antiviral inconclusive, HCMV antiviral -63!, HCV inhibitor inconclusive
